Experimental data published in ChEMBL document CHEMBL1201862, “PubChem BioAssay data set” (2004).
In all, about 1,500 compounds went through this assay and about 140 (9.3%) were called active. This is one part of a sample in which actives are shown more often than they occur. No rule for the calls is given here.

Assay: AlphaScreen signal interference with preloaded methylated product, dose response, artefact control for NSD2 inhibitor project, biochemical, cherry-picked samples (AID 1053174);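 also: actives lower the AlphaScreen signal from the preloaded product and count as artifacts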

Row | SMILES | AbsAC35
1 | N=C1/C(=C/c2ccc(O)c(O)c2)C(=O)N=C2SC(CC(=O)N3CCCC3)=NN12 | 10.6 µM (active)
2 | CSc1ccc(/C=N/Nc2cccc(C(=O)O)c2)cc1 | 12 µM (active)
3 | CC1COCC(C)N1C1=C(Cl)C(=O)c2ccccc2C1=O (configuration not stated) | 12.2 µM (active)
4 | Cc1ccc(S(=O)(=O)/N=C2\C=C(Nc3cccc(C(=O)O)c3)C(=O)c3ccccc32)c(C)c1 | 11.5 µM (active)
5 | O=S(=O)(O)c1cc(Cl)cc(N=Nc2ccc(O)cc2O)c1O | 14.5 µM (active)
6 | O=C(O)c1ccccc1N=N/C(=N/Nc1cc(S(=O)(=O)O)ccc1O)c1ccccc1 | 13.7 µM (active)
7 | N#C/C(=C/c1ccc(O)c(O)c1)c1nc2ccccc2[nH]1 | 15 µM (active)
8 | O=C(Oc1ccccc1)c1cc(O)c(O)c(O)c1 | 17.2 µM (active)
9 | COc1cc(OC)c(OC)cc1CCC(C)NCCC(c1ccccc1)c1ccccc1 (configuration not stated) | 11.1 µM (active)
10 | O=C(CN1CCN(S(=O)(=O)c2ccc(Cl)cc2)CC1)c1ccc(O)c(O)c1 | 14.7 µM (active)
11 | O=C(Cc1nnc(NC(=O)c2ccccc2)s1)N/N=C\c1ccc(O)c(O)c1 | 10.6 µM (active)
12 | CC1=NN(c2ccccc2)C(=O)C1/C=C1\NC(=S)NC1=O (configuration not stated) | 28.8 µM (active)
13 | CC1=C/C(=C\c2ccc(Br)o2)C(=O)O1 | 25.7 µM (active)
14 | O=C1/C(=C\c2cccc(O)c2O)SC(=S)N1Cc1ccccc1 | 14.9 µM (active)
15 | O=S(=O)(O)c1cc(O)c(N=Nc2ccc(O)cc2O)c2ccccc12 | 12.8 µM (active)
16 | CCN(c1ccccc1)S(=O)(=O)c1cc(C(=O)O)ccc1C | 17.7 µM (active)

Row | SMILES | AbsAC35
17 | O=[N+]([O-])c1ccc(N2CCCC2)cc1N1CCCC1 | 18.9 µM (active)
18 | O=C(O)CCCNc1cc(N2CCN(C(=O)c3ccco3)CC2)c2noc3c2c1C(=O)c1ccccc1-3 | 11.2 µM (active)
19 | CC(C)c1ccc(S(=O)(=O)/N=C2\C=C(NS(=O)(=O)c3ccccc3)C(=O)c3ccccc32)cc1 | 11.3 µM (active)
20 | Cc1ccc(-n2[nH]c(C)c(/C=N/Nc3ccc([N+](=O)[O-])cc3[N+](=O)[O-])c2=O)cc1C | 13.4 µM (active)
21 | Cc1ccc2[nH]c(/C(C#N)=C/c3ccc(O)c(O)c3)nc2c1 | 22.9 µM (active)
22 | CCS(=O)(=O)C1=NN2C(=N)/C(=C\c3ccc(SCc4ccco4)o3)C(=O)N=C2S1 | 18.7 µM (active)
23 | CC(C)(C)c1ccc(S(=O)(=O)/N=C2\C=C(NS(=O)(=O)c3ccccc3)C(=O)c3ccccc32)cc1 | 13 µM (active)
24 | Cc1cccc(C)c1N=Nc1c(C)cc(O)cc1C | 20.6 µM (active)
25 | COc1cccc2c(SCC(=O)N/N=C/c3ccc(O)c(O)c3)cc(C)nc12 | 12.7 µM (active)
26 | O=C1N=C(Nc2ccccc2Cl)S/C1=C\c1cccc([N+](=O)[O-])c1O | 17.4 µM (active)
27 | Cc1cc(C=O)c(C)n1-c1ccc(N2CCCCC2)c([N+](=O)[O-])c1 | 17.3 µM (active)
28 | O=C(COC(=O)c1ccccc1)Nc1ncc([N+](=O)[O-])s1 | 21.8 µM (active)
29 | CN(C)c1ccc(CNCCC(Cc2ccccc2)c2ccco2)cc1 (configuration not stated) | 16.6 µM (active)
30 | O=C1NC(=O)/C(=C\c2ccc(O)cc2O)S1 | 18.9 µM (active)
31 | CN(C=[N+](C)C)c1cccc2c1C(=O)c1ccccc1C2=O | 15.2 µM (active)
32 | N#C/C(=C/c1ccc(O)c(O)c1)C(=O)NCc1ccc(Cl)cc1 | 14.6 µM (active)
